The record followed here is PubChem BioAssay AID1851 (National Center for Advancing Translational Sciences (NCATS), 2009).

Structures are written as SMILES. Screen size: about 16,000 compounds; about 4,000 (25%) were called active. Roughly 26% stayed inconclusive and do not appear here. Only a sample is shown. Unmarked numbers belong to inactive results. Calls come from the whole dose curve; as a rule, active = well fitted curve in the direction sought with a large enough effect; inconclusive = small, poorly fitted or top-dose-only effect, or effect the other way; inactive = no such curve, though single readings can be large or run the other way.
% is set by controls: 0 for no effect and ±100 for the full control effect.

The target in this test is Cytochrome P450 2C9 (Homo sapiens) (UniProt P11712). As to the kind of experiment: Cytochrome panel assay with activity outcomes. The settings on record: recombinant CYP, pro-luciferin dealkylation, luminescence, p450-cyp2c9; series mostly up to 57.1 µM.
Chain of Cytochrome P450 2C9 (Homo sapiens) (P11712 whole entry, looked up): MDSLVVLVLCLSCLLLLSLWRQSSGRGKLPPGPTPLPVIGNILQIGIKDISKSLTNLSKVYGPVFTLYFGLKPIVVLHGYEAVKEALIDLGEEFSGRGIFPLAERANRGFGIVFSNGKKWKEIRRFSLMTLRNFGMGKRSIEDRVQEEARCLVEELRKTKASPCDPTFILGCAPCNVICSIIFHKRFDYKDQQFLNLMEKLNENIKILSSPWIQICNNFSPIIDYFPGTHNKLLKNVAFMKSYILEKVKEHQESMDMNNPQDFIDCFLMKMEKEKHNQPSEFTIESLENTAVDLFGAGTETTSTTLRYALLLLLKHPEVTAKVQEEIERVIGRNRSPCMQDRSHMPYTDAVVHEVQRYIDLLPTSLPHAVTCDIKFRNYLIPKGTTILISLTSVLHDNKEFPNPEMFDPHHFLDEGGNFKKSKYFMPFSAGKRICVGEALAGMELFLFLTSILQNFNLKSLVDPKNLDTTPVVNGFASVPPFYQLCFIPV
As for `CCN(CC)CCOC(=O)[C@@H](c1ccccc1)C1CCCCC1`, the AC50 result was “inactive”.

For `CN(C)CC[C@@H](c1ccccc1)c1ccccn1`, the AC50 result was “inactive”. Regarding `O=C(c1cccc(F)c1)N1CCC2(CC1)CN(Cc1ccccc1)C2`, the AC50 result is “inactive”. In the case of `O=C(O)C1(Nc2ccc(Cl)cc2)CCCC1`, the activity, negative = inhibition is -21.4% [at 11.4 µM]. Regarding `COc1ccc(-n2nnnc2SCC(=O)Nc2ccccc2)cc1`, the AC50 result was “inactive”.

Turning to `COC(=O)C/C=C\[C@H](C)[C@@H](OC)c1ccccc1Br`, the activity, negative = inhibition was -6.68% [at 11.4 µM].

Turning to `O=C(CCN1C(=O)C2C3C=CC(C3)C2C1=O)Nc1c(F)cccc1F` (stereo not given), the AC50 result was “inactive”. On the same count and under the same terms, in the case of `COCCn1c(=O)c(-c2cc(F)cc(F)c2)nc2cnc(Oc3cccc(Cl)c3)nc21` it was 3.98 µM (active); in that of `CC(=O)NCCc1ccc(O)c(O)c1`, “inactive”; in that of `COc1ccc(S(=O)(=O)n2ccc(-c3cnc(-c4ccccc4)s3)n2)cc1`, 1.78 µM (active). On to `O=C(O)C1CCCCC1C(=O)Nc1ccccc1Cl` (stereo not given), for which the AC50 result is “inactive”. Same read-out and setting: in the case of `O=C(NCCOC12CC3CC(CC(C3)C1)C2)c1cccc(Br)c1` it was 14.1 µM (active); in that of `CN(C)[C@@H]1C(=O)C(C(N)=O)=C(O)[C@]2(O)C(=O)C3=C(O)c4c(O)ccc(Cl)c4[C@H](O)[C@H]3C[C@@H]12`, “inactive”; in that of `COc1c(/C=N/Nc2ccc([N+](=O)[O-])cc2[N+](=O)[O-])c(C)nn1-c1ccccc1`, 20 µM (active). Same read-out and setting: in the case of `O=c1c(-c2ccccc2)nc2cnc(Oc3cccc(Cl)c3)nc2n1C1CC1` it was 0.251 µM (active). Still for that read-out and setting: in the case of `COCCn1c(=O)c(-c2cc(F)cc(F)c2)nc2cnc(N3CCOCC3)nc21` it was “inactive”; in that of `CCn1c(CNC(=O)COc2ccc(C(C)C)cc2)nnc1SCC(=O)Nc1cc(F)ccc1C`, “inactive”; in that of `FC(F)(F)c1nnc(-c2ccccc2)nc1Sc1ccccc1`, 7.08 µM (active).

Consider `O=C(/C=C/c1cccc(Cl)c1)Nc1ccncc1`, for which the AC50 is 0.0447 µM (active). Still for that read-out and setting: in the case of `NCCOB(c1ccccc1)c1ccccc1` it was “inactive”; in that of `CC1CCN(C(=O)c2ccc(COc3ccccc3Cl)o2)CC1`, 17.8 µM (active). On the same count and under the same terms, in the case of `CSc1nc(C)c2c(n1)N(c1ccc(C(F)(F)F)cc1)CC2` it was “inactive”; in that of `CCOc1ccc(NC2=NCC(=O)N2Cc2cccs2)cc1`, 17.8 µM (active). Regarding `CN1CCC(=C2c3ccccc3CC(=O)c3sccc32)CC1`, the AC50 result is “inactive”. Still for that read-out and setting: in the case of `CCC(=O)Nc1ccc(/C(C)=N\NS(=O)(=O)c2ccc(C)cc2)cc1` it was 2.24 µM (active); in that of `O=c1c(-c2cccs2)nc2cncnc2n1Cc1ccccc1`, 1.26 µM (active); in that of `Cc1cc(C)n(-c2nc3c(c(=O)[nH]c(=O)n3C)n2CC(C)C)n1`, “inactive”. Still for that read-out and setting: in the case of `C[C@@H](C(=O)O)[C@H]1C[C@]1(C)[C@H](NC(=O)OCc1ccccc1)c1ccccc1` it was 15.8 µM (active). As for `COc1ccc(CNc2ncncc2-c2ccc(N(C)C)cc2)c(OC)c1`, the activity, negative = inhibition was -16.8% [at 2.29 µM]. Still for that read-out and setting: in the case of `CO[C@@H]1/C=C\CC(=O)N[C@@H](C)C(=O)OC[C@@H](OC)[C@H](C)/C=C\CC(=O)OC[C@H]1C` it was 9.15% [at 11.4 µM]. Consider `Clc1ccc(-c2nnc(-c3cccc4ccccc34)o2)cc1Cl`, for which the activity, negative = inhibition was 24% [at 11.4 µM].

`COc1ccc(NC(=O)N2CCCC3(CCN(S(=O)(=O)c4ccccc4)CC3)C2)cc1`: the concentration at half-maximal activity (AC50) is 20 µM (active). Still for that read-out and setting: in the case of `COCCn1c(=O)c(-c2ccc(OC)cc2)nc2cnc(Nc3cccc(OC)c3)nc21` it was “inactive”; in that of `O=c1nc(-c2ccccc2)cn[nH]1`, “inactive”. Consider `CN(C)c1cc(-c2cccc(NS(C)(=O)=O)c2)ncn1`, for which the activity, negative = inhibition was 16.1% [at 2.29 µM]. Same read-out and setting: in the case of `O=S(=O)(C[C@H](O)C(Cl)(Cl)Cl)NNc1ccccc1` it was -2.23% [at 11.4 µM]. Consider `COc1cc(OC)cc(C(=O)NCC(=O)OC2CCOC2=O)c1` (stereo not given), for which the AC50 entry was “inactive”. Still for that read-out and setting: in the case of `CCNC(=O)NC1(C(=O)Nc2ccc3c(c2)OCCO3)CCCCC1` it was “inactive”; in that of `CCOc1ccc(CC(C(N)=O)C(N)=O)cc1CN(C)C`, “inactive”. The same measure, in the same setting: in the case of `C[n+]1ccccc1/C=N\O` it was “inactive”. The same measure, in the same setting: in the case of `Cc1c(NC(=O)CN2CCN(c3ccccc3)CC2)c(=O)n(-c2ccccc2)n1C` it was “inactive”.

In the case of `COc1ccccc1CNc1ccnc(-c2cccc(C#N)c2)n1`, the activity, negative = inhibition is -24.8% [at 2.29 µM]. Turning to `CC(=O)N1CCC2(CC1)CN(Cc1ccccc1)C2`, the AC50 result is “inactive”. The same measure, in the same setting: in the case of `O=C1C(=O)c2ccccc2C(O)=C1C1CCC(c2ccc(Cl)cc2)CC1` (stereo not given) it was 2 µM (active). For the molecule `CC(C)n1nnnc1-c1cc(Cl)cc(Cl)c1`, the AC50 result was “inactive”.

`Clc1ccccc1-c1cc(NCc2cccnc2)ncn1`: the activity, negative = inhibition was -1% [at 2.29 µM]. Turning to `CCNc1ncc2nc(-c3ccccc3)c(=O)n(CCC#N)c2n1`, the AC50 entry is “inactive”. Same read-out and setting: in the case of `O=C(Nc1ccccc1[N+](=O)[O-])C1C(c2ccccc2)=C1c1ccccc1` it was 6.31 µM (active); in that of `Clc1ccc2c(c1)C=Nc1c(NCc3ccccc3)ncnc1O2`, “inactive”. Turning to `Nc1ccccc1N=Nc1c(S(=O)(=O)O)cc2cc(S(=O)(=O)O)cc(O)c2c1O`, the activity, negative = inhibition was -15.1% [at 11.4 µM].

`CCC(C)C(NC(=O)OCc1ccccc1)C(=O)OCN1C(=O)c2ccccc2C1=O` (stereo not given): the half-maximal activity concentration (AC50) was 12.6 µM (active).

Consider `Cc1nnc(-c2cccc(Br)c2)c2cn(-c3ccccc3Cl)nc12`, for which the half-maximal activity concentration (AC50) is 2.82 µM (active). Same read-out and setting: in the case of `O=C(Nc1ccccc1)N1CC[C@@]2(CCCN(C(=O)c3cnccn3)C2)C1` it was “inactive”; in that of `CC(C)C(=O)NCCn1ccc2ccccc21`, “inactive”.

For the molecule `CCOC(=O)c1c(NC(=O)c2ccc(N3CCOCC3)c([N+](=O)[O-])c2)sc(C)c1C`, the AC50 entry was “inactive”. Same read-out and setting: in the case of `Cc1ccc(S(=O)(=O)n2ccc(-c3cccc(OCc4c(F)cccc4Cl)c3)n2)cc1` it was 1.58 µM (active). Regarding `CCNc1ccc(Br)cc(C(=O)/C=C/c2ccc3c(c2)OCO3)c1=O`, the AC50 is 11.2 µM (active). For `O=c1cc(CSc2ccccc2)[nH]c(=S)[nH]1`, the AC50 entry is “inactive”. Still for that read-out and setting: in the case of `C[C@@H](C(=O)Nc1ccc2ccccc2c1)[C@H]1C[C@]1(C)[C@H](NC(=O)OCc1ccccc1)c1ccccc1` it was 1.58 µM (active); in that of `CCC(c1nnnn1CC1CCCO1)N(CCN1CCOCC1)Cc1cc2cc(C)ccc2[nH]c1=O` (stereo not given), “inactive”. On the same count and under the same terms, in the case of `CCCCCC(=O)N1CC2(CC(c3cccc(NC(=O)c4ccccc4)c3)=NO2)C[C@@H]1C(N)=O` (stereo not given in full) it was “inactive”. On to `CC(C)CN1CC[C@@]2(CCCN(C(=O)c3cnccn3)C2)C1`, for which the AC50 result was “inactive”. Consider `CSc1ccc(CNc2ccccc2)cc1`, for which the half-maximal activity concentration (AC50) is 12.6 µM (active).

`CCN(CC)CCOC(=O)C(c1ccccc1)c1ccccc1`: the AC50 result was “inactive”. Same read-out and setting: in the case of `COC(=O)c1c(NC(=O)C(C)(C)C)sc2c1C(C(=O)OC)CC2` (stereo not given) it was 20 µM (active).

As usually defined, the AC50 is the concentration at which the activity in the assay is half-maximal.
